# Tg IFNy HTS: T. gondii growth inhibition under IFN-gamma; actives 3.8% (n = 69,000); Toxoplasma gondii growth in IFN-gamma-treated host cells; hits give low values; activity change, negative = inhibition, % (concentration not given with the values); in the data active = activity change below about -70%, passing the limit was not always enough;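 also: host cells are HeLa cells infected with Toxoplasma gondii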
# * marks the source's active call; other numbers are inactive results; i = inactive; ! = repeats disagree. Only a selection was taken, and hits are over-represented in it overall.
SMILES,Tg IFNy HTS
COc1ccc(Cc2nn3c(=O)c(C)nnc3s2)cc1,-17
CC(=O)N1c2ccc(NC(=O)c3c(-c4ccncc4)noc3C)cc2CC1C (stereo unspecified),9
CCn1c(C2CCCN(Cc3nc4ccc(F)cc4[nH]3)C2)n[nH]c1=O (stereo unspecified),1
CCN1CCN(Cc2ccc(Nc3ncc(F)c(-c4cc(F)c5nc(C)n(C(C)C)c5c4)n3)nc2)CC1,-78*
Fc1cccc(CN2CCN(Cc3ccc(-c4ccccc4)nc3)CC2)c1,0
Clc1ccc(OCc2noc(/C=C/c3ccccc3)n2)c(Cl)c1,-40
COc1ccc(-c2nc3c(s2)CN(S(=O)(=O)c2ccccc2C)CC3)cc1OC,-94*
O=C(N(Cc1nc2ccccc2c(=O)[nH]1)Cc1cccs1)C12CC3CC(CC(C3)C1)C2,-41
Cc1nc(-c2cccc(F)c2)sc1CCNC(=O)c1ccccc1,5
CCCCCOc1ccc(C(O)C(CN2CCCC2)c2ccccc2)cc1 (stereo unspecified),-91*
S=C(NCCc1ccccn1)NC1CC2CCC1C2 (stereo unspecified),62
COc1ccc2[nH]cc(CCNc3ccc(S(=O)(=O)C4CCCCC4)nn3)c2c1,45
COC(=O)c1c(NCc2ccc3c(c2)OCO3)c2cccc(Cl)c2[nH]c1=O,82
O=C(Cc1cccc(F)c1)N1CC(C(=O)N2CCCC2)C2(CCOCC2)C1 (stereo unspecified),241
COc1cc2c(cc1OC)C(c1ccccc1)=NCC2,-28
Cc1ccc(S(=O)(=O)Nc2ccc(S(=O)(=O)Nc3nc(C)cc(C)n3)cc2)cc1,48
Cc1ccncc1C(=O)N1CCOc2c(O)cc(-c3cccc(Cl)c3)cc2C1,-27
CCc1nc([C@H]2CN(C)C[C@@H]2C(=O)N2CCNC(=O)CC2)c(C)[nH]1,9
C=CCn1c(SCC(O)Cn2c3ccccc3c3ccccc32)nnc1-c1ccco1 (stereo unspecified),-49
CCc1cc(-c2ccc(C(C)N3CCOCC3)cc2)ccc1NC(C)=O (stereo unspecified),3
COc1cccc(Cn2c(-c3ccc(Cl)cc3)noc2=O)c1,68
COc1ccc(-c2nc(C)c(CCNC(=O)C(=O)Nc3ccccc3C)s2)cc1OC,-76*
CN(CCNc1nc(-c2ccc(Cl)cc2)nc2ccccc12)C1CCCCC1,-77
CC1(C)NC(=O)N(CC(=O)Nc2ccc(N3CCCCC3)c(C(F)(F)F)c2)C1=O,-23
O=C(c1nc(-c2cccc(F)c2)n2c1CCCCC2)N1CCN(c2ncccn2)CC1,6
SMILES,Tg IFNy HTS
Cc1nc(NC(=O)NCc2cc3ccccc3s2)nn1C,-3
Cc1ccc(=O)n(CC(=O)N2CCC(c3ccc(C(=O)NC4CCCC4)cn3)CC2)n1,-3
CSc1nsc(NC(=O)OCc2ccc(Cl)cc2)n1,12
COc1cc(C)c2c(c1)C=CC1C2CCC2(C)C(O)CCC12 (stereo unspecified),25
Cc1ccc(/C=C/C(=O)N2CCCC(c3nc(CCNC(=O)C4CC4)cs3)C2)cc1 (stereo unspecified),-67
CCCCOc1cc(CC2CNC(=O)N2)ccc1OC (stereo unspecified),-72*!
Cc1ccc(OCCN(C)Cc2ccccc2C(=O)O)c(C)c1,5
COc1ccc(OC)c(NC(=O)N2CCC3(CC2)Nc2cc(F)ccc2-n2cccc23)c1,i
Cn1ccnc1-c1nn(CCNC(=O)COc2ccccc2)cc1-c1ccc(F)cc1,2
Cc1ccc(C2c3[nH]c4ccccc4c3CCN2C(=O)CCc2ccccc2)cc1 (stereo unspecified),-80*
Cc1cc(C)n(Cc2nc(-c3ccc(NC(=O)c4ccc(C)c(C)c4)cc3)oc2C)n1,-88*
COc1ncccc1-c1ccc(NC(=O)c2cccnc2)c(C)c1,-85*
Cc1cc(C(O)CN2CCN(c3nc4ccccc4o3)CC2)c(C)s1 (stereo unspecified),-12
CCN(Cc1ccc2cccc(O)c2n1)CC1CCOCC1,3
COc1cc(-c2cnc3ccccc3c2)cc2c1OCCN(Cc1cnc[nH]1)C2,28
COc1ccc(C(=O)CCC(=O)N2CCC(Cc3nncn3C)CC2)cc1,6
Cc1ccc(NC(=O)CN2C(=O)CCc3cc(S(=O)(=O)N4CCC(C)CC4)ccc32)cc1C,-99*
Cc1nc2cc(C3CCOCC3)nn2c(NCCCNC(=O)c2ccccn2)c1C,0
O=C(COc1ccccc1)N1CCc2c([nH]c3ccccc23)C1c1ccc(Cl)cc1 (stereo unspecified),-70
CC(=O)N1[C@H](CN2CCCC2)C[C@H]2CN(Cc3ccc(C)o3)CC[C@H]21,-80*
O=S(=O)(c1ccc2c(c1)CCCC2)N1CCC2(CC1)NCCN=C2NCc1ccc2c(c1)OCO2,-34
Cn1ncc2c1C(COCC1CC1)CN(C(=O)CS(C)(=O)=O)C2 (stereo unspecified),58

# Screening data (PubChem BioAssay)
